Source: PubChem
Hits are enriched below; roughly 4.2% of the tested compounds scored in any of these assays.
USP7 block: inhibitors of human USP7 deubiquitinase; Ubiquitin carboxyl-terminal hydrolase 7 (Homo sapiens), Q93009; purified USP7, Ub-rhodamine cleavage fluorescence; inhibition, % at 20 µM; actives 0.3% (n = 47,000)
UCHL1 block: inhibitors of human UCHL1 deubiquitinase. purified UCHL1, Ub-rhodamine cleavage fluorescence. AID 1645859, 2021. Ubiquitin carboxyl-terminal hydrolase isozyme L1 (Homo sapiens), P09936. inhibition, % at 20 µM. actives 0.2% (n = 47,000)
USP28 inh: inhibitors of human USP28 deubiquitinase. Ubiquitin carboxyl-terminal hydrolase 28 (Homo sapiens), Q96RU2. purified USP28, Ub-rhodamine cleavage fluorescence, 30 min. inhibition, % at 25 µM. actives 3% (n = 47,000). AID 1645857, 2021
USP10 inh: inhibitors of human USP10 deubiquitinase; Ubiquitin carboxyl-terminal hydrolase 10 (Homo sapiens), Q14694; purified USP10, Ub-rhodamine fluorescence, 60 min; inhibition, % at 20 µM; actives 1.1% (n = 47,000); AID 1645856, 2021
Target sequence (Q14694 whole entry, looked up): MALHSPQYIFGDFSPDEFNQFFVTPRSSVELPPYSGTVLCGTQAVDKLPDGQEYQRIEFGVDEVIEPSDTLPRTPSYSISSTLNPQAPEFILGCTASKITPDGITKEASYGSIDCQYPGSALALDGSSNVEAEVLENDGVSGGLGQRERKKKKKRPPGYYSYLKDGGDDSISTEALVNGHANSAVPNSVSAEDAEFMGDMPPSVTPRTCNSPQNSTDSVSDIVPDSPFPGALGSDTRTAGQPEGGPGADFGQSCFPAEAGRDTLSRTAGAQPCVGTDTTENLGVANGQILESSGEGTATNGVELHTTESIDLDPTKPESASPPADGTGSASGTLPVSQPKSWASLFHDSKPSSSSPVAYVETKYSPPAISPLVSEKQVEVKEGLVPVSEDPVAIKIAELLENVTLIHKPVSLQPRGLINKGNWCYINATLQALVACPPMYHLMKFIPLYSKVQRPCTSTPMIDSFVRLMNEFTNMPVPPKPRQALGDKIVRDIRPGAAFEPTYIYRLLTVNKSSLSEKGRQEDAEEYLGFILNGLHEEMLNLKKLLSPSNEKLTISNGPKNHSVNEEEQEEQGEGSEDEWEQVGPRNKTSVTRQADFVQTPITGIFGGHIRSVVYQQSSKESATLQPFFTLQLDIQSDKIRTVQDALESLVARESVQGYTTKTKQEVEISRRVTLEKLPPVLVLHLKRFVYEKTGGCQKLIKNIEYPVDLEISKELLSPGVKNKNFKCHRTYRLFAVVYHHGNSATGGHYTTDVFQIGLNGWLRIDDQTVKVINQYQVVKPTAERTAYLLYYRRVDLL
OTUD3 inh: inhibitors of human OTUD3 deubiquitinase. OTU domain-containing protein 3 (Homo sapiens), Q5T2D3. purified OTUD3, Ub-rhodamine fluorescence, 2 h. inhibition, % at 25 µM. actives 0.7% (n = 47,000)
* marks the source's active call; other numbers are inactive results. Rule as the data show it: active = inhibition above about 30%; inactive = the rest.

`COc1ccc(CNC(=O)CN2C(=O)C(C)=C(c3ccc(C)cc3)S2(=O)=O)cc1` gave USP7 block 2, UCHL1 block 3, USP28 inh 58*, USP10 inh 5 and OTUD3 inh -7.
For CCCc1nnc(NC(=O)c2cc(-c3ccccc3O)n[nH]2)s1 the results were USP7 block 16, UCHL1 block 4, USP28 inh 7, USP10 inh 54* and OTUD3 inh 3.
For COc1ccc(N2CCN(CCCNC(=O)c3ccc4c(=O)n(CCc5ccccc5)c(=O)[nH]c4c3)CC2)cc1 the results were USP7 block 0, UCHL1 block 0, USP28 inh 9, USP10 inh 10 and OTUD3 inh 10.
`COc1cccc([C@@H]2c3c(C)nn(C)c3NC(=O)[C@H]2NC(=O)c2ccc(Cl)cc2)c1` gave USP7 block -1, UCHL1 block 5, USP28 inh 35*, USP10 inh -4 and OTUD3 inh 1.
Screening Cn1c(N2CCN(C(=O)CC3CCCCC3)CC2)cc(=O)n(C)c1=O returned USP7 block -2, UCHL1 block -2, USP28 inh 2, USP10 inh 0 and OTUD3 inh -4.
O=c1[nH]c(C2CCN(S(=O)(=O)c3ccc(S(=O)(=O)NC4CCCCC4)cc3)CC2)nc2c1nnn2Cc1c(Cl)cccc1Cl was read as USP7 block 20, UCHL1 block 7, USP28 inh 49*, USP10 inh 42* and OTUD3 inh 11.
`NS(=O)(=O)c1cccc(NCc2nc3scc(-c4ccccc4)c3c(=O)[nH]2)c1` gave USP7 block -4, UCHL1 block -4, USP28 inh 48*, USP10 inh 0 and OTUD3 inh 10.
For Cc1ccc(Cn2nnc3c(=O)[nH]c(C4CCN(C(=O)CC(C)(C)C)CC4)nc32)cc1 the results were USP7 block -27, UCHL1 block 2, USP28 inh 32*, USP10 inh 7 and OTUD3 inh 4.
Screening C[C@@H]1CO[C@@H]2C3=C(C(=O)C=CC3=O)[C@H]3OC(=O)[C@@H]4CCC5[C@@H]1CCC52C34 (stereo not given in full) returned USP7 block -34, UCHL1 block 11, USP28 inh 62*, USP10 inh 34* and OTUD3 inh 59*.
COc1ccccc1NS(=O)(=O)c1ccc(C(=O)NCc2ccc(S(N)(=O)=O)cc2)cc1 was read as USP7 block 4, UCHL1 block 4, USP28 inh 16, USP10 inh 3 and OTUD3 inh 8.
`CNC(=O)CN1CC2(CCN(c3ncc(F)cn3)CC2)COc2ccccc2S1(=O)=O` gave USP7 block -7, UCHL1 block -10, USP28 inh -117, USP10 inh -7 and OTUD3 inh -71.
Screening CCCOc1ccc(CNC(=O)C2CCN(c3ccncc3)CC2)cc1 returned USP7 block 1, UCHL1 block -1, USP28 inh 35*, USP10 inh 2 and OTUD3 inh -5.
For Cc1nc(C2CCN(C(C)C)CC2)cc(N2C(=O)OCC2C)n1 (stereo not given) the results were USP7 block 6, UCHL1 block -1, USP28 inh -3, USP10 inh 0 and OTUD3 inh -2.
For O=c1[nH]c(C2CCN(S(=O)(=O)c3ccc(S(=O)(=O)NC4CC4)cc3)CC2)nc2c1nnn2Cc1c(Cl)cccc1Cl the results were USP7 block 13, UCHL1 block 5, USP28 inh 6, USP10 inh 31* and OTUD3 inh 11.
`CC(C)(C)C(=O)NC(c1ccccc1)c1nnc(N2CCOCC2)o1` (stereo not given) gave USP7 block 3, UCHL1 block -3, USP28 inh 74*, USP10 inh 0 and OTUD3 inh 12.
Screening c1cc(-c2noc(C3CCCO3)n2)ccc1-c1csc(C2CC2)n1 (stereo not given) returned USP7 block 1, UCHL1 block 5, USP28 inh 40*, USP10 inh 2 and OTUD3 inh 5.
CCN1C(=O)c2cccnc2Sc2cc(NC(=O)C3CCC3)ccc21 was read as USP7 block -4, UCHL1 block -13, USP28 inh -26, USP10 inh -6 and OTUD3 inh -9.
COc1ccc(NC(=O)Nc2ccc(CCc3nc4ccccc4[nH]3)cc2)c(OC)c1 was read as USP7 block 6, UCHL1 block 5, USP28 inh 28, USP10 inh 12 and OTUD3 inh 16.
`O=C(c1cccc(S(=O)(=O)Nc2cc(Cl)ccc2Cl)c1)N1CCCCCC1` gave USP7 block 0, UCHL1 block -1, USP28 inh -3, USP10 inh 17 and OTUD3 inh -12.
For CC(c1ccccc1)N1CC(O)=C(c2nc3ccccc3s2)C1=N (stereo not given) the results were USP7 block 30*, UCHL1 block 0, USP28 inh 2, USP10 inh 45* and OTUD3 inh 7.
Screening CC(C)NS(=O)(=O)c1ccc(OCC(=O)N2CCC(Cc3ccccc3)CC2)cc1 returned USP7 block 4, UCHL1 block 3, USP28 inh 79*, USP10 inh 5 and OTUD3 inh 3.
`COc1ccc(NC(=O)CCCSc2nc3ccccc3[nH]2)cc1OC` gave USP7 block 3, UCHL1 block 0, USP28 inh 6, USP10 inh -3 and OTUD3 inh 0.
For CSc1nnc(NC(=O)c2cc(-c3cc(Cl)ccc3O)n[nH]2)s1 the results were USP7 block 12, UCHL1 block 3, USP28 inh 12, USP10 inh 18 and OTUD3 inh 11.
`COc1ccc2c(c1)OC1(CCN(C(=O)c3cc4ccc(Cl)cc4[nH]3)CC1)CC2=O` gave USP7 block -14, UCHL1 block -23, USP28 inh -89, USP10 inh -3 and OTUD3 inh -52.
Cc1ccc2[nH]cc(S(=O)(=O)c3cc(F)cc(F)c3)c(=O)c2c1 was read as USP7 block 36*, UCHL1 block 28, USP28 inh 6, USP10 inh 26 and OTUD3 inh 7.
For Cc1cc(C)c2c(n1)sc1c(=O)n(CC(=O)Nc3cccc(Cl)c3)cnc12 the results were USP7 block 6, UCHL1 block 2, USP28 inh -3, USP10 inh -1 and OTUD3 inh 0.
Cc1cccc(CCN(C(=O)c2ccco2)C(C(=O)NC2CCCC2)c2ccccc2)c1 (stereo not given) was read as USP7 block 1, UCHL1 block 4, USP28 inh -30, USP10 inh 5 and OTUD3 inh 5.
COC(=O)CSc1nc2ccccc2c(=N)n1-c1ccc(Cl)cc1 was read as USP7 block 8, UCHL1 block 9, USP28 inh 19, USP10 inh 12 and OTUD3 inh 12.
CCN1C(=O)c2cccnc2Sc2cc(NC(=O)c3ccc(Cl)s3)ccc21 was read as USP7 block -81, UCHL1 block -5, USP28 inh 51*, USP10 inh -3 and OTUD3 inh 0.
